According to the supplement of paper PMC11732987, “Enantioselective OTUD7B fragment discovery through chemoproteomics screening and high-throughput optimisation” (Communications Chemistry, 2025):

What was measured:
Test in all cases: log2 ratio of Biotin-Ahx-Ub-VS probe labelling (fragment/DMSO); higher = less target engagement (more negative = stronger competition), active = hit call of the paper (q ≤ 0.05, log2 ratio ≤ -1)
Conditions in all cases: compound concentration: 200 uM; treatment time: 3 h
USP19 = target: T1, USP19 (UniProt O94966)
T1 sequence (whole entry): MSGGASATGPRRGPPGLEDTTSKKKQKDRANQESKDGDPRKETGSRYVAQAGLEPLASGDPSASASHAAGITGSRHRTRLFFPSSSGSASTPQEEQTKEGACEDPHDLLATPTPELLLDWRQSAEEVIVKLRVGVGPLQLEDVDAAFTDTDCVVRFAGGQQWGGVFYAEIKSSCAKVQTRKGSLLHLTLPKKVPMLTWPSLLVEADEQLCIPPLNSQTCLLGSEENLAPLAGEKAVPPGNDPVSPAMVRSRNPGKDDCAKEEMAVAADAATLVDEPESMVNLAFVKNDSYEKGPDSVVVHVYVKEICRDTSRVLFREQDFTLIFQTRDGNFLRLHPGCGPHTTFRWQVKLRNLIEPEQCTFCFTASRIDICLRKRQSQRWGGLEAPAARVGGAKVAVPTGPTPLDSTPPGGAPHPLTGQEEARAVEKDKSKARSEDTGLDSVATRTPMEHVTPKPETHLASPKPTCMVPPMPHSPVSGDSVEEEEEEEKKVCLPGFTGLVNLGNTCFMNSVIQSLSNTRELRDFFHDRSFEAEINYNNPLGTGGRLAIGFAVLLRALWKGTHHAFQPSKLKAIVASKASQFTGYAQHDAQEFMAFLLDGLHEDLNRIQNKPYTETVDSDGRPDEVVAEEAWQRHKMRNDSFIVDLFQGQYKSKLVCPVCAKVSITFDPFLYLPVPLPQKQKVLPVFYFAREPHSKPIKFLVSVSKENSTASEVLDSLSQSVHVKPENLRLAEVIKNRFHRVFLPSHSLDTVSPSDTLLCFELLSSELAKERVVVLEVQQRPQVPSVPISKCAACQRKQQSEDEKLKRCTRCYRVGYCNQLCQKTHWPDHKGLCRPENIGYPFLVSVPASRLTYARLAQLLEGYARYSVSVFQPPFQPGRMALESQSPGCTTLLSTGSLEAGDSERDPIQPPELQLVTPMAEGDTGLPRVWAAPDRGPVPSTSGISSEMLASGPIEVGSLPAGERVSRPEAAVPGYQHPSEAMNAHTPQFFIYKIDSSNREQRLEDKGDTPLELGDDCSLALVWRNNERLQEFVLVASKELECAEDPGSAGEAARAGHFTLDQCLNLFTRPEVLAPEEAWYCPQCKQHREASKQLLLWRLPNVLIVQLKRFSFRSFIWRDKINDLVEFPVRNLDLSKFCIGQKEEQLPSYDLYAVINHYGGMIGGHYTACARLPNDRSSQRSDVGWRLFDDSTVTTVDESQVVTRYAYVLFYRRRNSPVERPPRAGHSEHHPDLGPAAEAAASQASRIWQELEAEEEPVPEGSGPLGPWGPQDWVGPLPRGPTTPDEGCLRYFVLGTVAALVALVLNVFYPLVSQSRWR
How it was run: (§1)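 HEK293T lysate (495 µg per sample, in Tris/CHAPS/IGEPAL buffer with protease inhibitors) was exposed in triplicate for 3 h to fragment at 200 µM or to vehicle, then to Biotin-Ahx-Ub-VS at 0.5 µM final for 1 h. Labelled DUBs were enriched on NeutrAvidin, digested with LysC and trypsin, and analysed by diaPASEF LC-MS/MS. Spectronaut label-free quantities were normalised to the global median, and values are average log2 ratios of fragment over vehicle from an unpaired t-test. Only proteins with ≥2 unique peptides were used.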

USP22 = target: T2, USP22 (UniProt Q9UPT9)
T2 sequence (whole entry): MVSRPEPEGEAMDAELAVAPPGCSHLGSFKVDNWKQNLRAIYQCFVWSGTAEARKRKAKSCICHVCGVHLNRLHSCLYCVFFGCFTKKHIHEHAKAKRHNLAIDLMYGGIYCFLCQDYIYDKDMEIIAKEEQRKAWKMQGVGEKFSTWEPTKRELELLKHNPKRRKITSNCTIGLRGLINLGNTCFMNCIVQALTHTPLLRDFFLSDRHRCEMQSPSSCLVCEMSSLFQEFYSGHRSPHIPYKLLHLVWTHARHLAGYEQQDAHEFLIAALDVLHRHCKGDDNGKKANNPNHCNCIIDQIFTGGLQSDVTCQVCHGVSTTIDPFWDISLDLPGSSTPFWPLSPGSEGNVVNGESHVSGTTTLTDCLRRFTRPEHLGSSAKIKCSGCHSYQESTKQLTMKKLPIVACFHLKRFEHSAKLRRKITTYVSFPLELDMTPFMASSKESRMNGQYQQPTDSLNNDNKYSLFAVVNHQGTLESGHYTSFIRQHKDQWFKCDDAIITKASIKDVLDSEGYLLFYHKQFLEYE
How it was run: as §1

USP24 = USP24 (UniProt Q9UPU5)
Chain of USP24 (Q9UPU5 whole entry): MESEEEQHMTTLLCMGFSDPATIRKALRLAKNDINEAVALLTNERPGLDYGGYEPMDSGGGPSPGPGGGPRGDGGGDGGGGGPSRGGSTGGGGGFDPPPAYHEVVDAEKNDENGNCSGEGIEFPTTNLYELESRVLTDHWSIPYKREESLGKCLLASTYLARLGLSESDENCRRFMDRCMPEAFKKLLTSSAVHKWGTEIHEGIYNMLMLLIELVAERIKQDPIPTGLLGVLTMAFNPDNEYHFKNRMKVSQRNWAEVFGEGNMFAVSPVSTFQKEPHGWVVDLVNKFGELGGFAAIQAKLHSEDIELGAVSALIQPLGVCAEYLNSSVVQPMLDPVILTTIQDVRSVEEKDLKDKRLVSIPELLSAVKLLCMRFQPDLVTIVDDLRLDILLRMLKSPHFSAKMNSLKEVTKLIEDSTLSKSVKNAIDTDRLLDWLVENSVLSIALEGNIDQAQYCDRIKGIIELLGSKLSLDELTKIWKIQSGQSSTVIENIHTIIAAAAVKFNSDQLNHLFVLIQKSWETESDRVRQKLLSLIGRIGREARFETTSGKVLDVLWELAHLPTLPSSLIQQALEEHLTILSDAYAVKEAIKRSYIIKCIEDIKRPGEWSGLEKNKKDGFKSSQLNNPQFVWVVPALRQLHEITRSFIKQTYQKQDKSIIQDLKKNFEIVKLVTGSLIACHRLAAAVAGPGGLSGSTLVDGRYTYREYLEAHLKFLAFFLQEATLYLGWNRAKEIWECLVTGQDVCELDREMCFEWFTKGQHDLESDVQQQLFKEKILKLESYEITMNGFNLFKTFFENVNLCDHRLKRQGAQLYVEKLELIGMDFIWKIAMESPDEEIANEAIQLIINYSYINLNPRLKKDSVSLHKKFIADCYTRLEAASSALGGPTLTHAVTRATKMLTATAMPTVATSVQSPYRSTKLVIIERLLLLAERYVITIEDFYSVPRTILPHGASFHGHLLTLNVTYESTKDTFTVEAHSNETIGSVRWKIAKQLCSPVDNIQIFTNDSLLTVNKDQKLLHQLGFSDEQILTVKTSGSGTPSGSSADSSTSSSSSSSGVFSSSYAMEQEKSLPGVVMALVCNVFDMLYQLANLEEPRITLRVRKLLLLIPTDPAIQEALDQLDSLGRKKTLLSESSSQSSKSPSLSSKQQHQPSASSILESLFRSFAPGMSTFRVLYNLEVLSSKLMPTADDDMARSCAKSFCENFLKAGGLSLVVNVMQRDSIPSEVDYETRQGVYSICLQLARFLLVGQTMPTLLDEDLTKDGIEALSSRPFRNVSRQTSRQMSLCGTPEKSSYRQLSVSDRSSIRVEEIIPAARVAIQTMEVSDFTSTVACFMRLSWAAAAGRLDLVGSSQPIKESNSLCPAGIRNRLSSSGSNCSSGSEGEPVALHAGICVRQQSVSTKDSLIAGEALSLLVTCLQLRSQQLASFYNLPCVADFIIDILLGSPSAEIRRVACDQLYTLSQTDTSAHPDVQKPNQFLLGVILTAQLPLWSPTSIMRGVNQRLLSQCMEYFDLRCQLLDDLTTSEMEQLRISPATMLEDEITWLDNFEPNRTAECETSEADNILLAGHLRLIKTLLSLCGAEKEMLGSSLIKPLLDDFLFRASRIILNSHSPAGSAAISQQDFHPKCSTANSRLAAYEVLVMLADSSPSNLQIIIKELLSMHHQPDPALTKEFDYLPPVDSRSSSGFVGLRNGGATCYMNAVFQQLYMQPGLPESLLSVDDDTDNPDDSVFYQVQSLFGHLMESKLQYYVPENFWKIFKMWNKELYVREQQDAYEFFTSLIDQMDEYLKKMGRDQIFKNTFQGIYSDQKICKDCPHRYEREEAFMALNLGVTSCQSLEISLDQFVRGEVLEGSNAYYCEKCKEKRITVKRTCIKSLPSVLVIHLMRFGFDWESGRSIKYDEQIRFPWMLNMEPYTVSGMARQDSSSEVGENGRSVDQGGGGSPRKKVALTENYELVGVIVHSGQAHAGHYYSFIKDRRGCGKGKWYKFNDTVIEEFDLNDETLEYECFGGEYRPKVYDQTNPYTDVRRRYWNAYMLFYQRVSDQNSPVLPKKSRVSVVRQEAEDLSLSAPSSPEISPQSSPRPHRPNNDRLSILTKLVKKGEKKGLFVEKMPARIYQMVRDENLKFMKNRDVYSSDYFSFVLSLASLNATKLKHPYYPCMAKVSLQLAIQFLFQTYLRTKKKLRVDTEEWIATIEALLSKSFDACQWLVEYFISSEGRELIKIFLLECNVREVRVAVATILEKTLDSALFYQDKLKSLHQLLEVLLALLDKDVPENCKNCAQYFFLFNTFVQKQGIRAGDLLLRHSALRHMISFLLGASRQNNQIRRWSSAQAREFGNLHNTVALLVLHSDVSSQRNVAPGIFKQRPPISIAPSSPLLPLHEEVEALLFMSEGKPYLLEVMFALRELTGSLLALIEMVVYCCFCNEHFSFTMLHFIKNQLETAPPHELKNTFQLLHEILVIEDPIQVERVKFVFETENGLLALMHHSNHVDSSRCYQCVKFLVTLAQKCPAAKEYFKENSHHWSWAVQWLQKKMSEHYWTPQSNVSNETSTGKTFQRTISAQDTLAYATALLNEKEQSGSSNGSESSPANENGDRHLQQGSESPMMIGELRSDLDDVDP
How it was run: as §1

USP25 = target: T3, USP25 (UniProt Q9UHP3)
T3 sequence (whole entry): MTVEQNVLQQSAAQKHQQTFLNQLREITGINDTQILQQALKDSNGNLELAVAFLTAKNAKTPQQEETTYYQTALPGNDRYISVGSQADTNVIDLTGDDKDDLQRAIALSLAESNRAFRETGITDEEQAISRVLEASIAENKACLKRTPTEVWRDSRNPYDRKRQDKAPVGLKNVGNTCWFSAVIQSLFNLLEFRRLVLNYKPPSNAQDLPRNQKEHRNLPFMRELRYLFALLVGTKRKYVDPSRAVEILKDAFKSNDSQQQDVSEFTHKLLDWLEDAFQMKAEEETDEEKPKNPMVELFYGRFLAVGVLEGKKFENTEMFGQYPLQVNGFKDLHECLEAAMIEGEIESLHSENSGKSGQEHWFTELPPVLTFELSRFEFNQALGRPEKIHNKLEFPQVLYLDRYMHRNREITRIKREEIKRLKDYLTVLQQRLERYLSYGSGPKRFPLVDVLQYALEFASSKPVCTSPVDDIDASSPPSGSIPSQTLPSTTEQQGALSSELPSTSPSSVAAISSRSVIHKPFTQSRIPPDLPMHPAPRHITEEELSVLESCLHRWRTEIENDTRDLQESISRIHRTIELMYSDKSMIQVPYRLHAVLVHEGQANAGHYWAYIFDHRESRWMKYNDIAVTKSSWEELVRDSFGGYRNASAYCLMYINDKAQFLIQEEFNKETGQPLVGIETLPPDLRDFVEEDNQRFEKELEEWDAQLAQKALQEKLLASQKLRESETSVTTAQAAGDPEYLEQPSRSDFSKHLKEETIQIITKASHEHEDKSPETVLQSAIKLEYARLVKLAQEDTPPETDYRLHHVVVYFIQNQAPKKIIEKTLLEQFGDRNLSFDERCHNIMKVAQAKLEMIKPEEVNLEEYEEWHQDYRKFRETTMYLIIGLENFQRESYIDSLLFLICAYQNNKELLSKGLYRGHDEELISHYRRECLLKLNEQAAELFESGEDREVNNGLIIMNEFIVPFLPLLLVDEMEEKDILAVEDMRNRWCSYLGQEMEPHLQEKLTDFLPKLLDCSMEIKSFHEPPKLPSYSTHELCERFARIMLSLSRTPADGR
How it was run: as §1

USP28 = target: T4, USP28 (UniProt Q96RU2)
T4 sequence (whole entry): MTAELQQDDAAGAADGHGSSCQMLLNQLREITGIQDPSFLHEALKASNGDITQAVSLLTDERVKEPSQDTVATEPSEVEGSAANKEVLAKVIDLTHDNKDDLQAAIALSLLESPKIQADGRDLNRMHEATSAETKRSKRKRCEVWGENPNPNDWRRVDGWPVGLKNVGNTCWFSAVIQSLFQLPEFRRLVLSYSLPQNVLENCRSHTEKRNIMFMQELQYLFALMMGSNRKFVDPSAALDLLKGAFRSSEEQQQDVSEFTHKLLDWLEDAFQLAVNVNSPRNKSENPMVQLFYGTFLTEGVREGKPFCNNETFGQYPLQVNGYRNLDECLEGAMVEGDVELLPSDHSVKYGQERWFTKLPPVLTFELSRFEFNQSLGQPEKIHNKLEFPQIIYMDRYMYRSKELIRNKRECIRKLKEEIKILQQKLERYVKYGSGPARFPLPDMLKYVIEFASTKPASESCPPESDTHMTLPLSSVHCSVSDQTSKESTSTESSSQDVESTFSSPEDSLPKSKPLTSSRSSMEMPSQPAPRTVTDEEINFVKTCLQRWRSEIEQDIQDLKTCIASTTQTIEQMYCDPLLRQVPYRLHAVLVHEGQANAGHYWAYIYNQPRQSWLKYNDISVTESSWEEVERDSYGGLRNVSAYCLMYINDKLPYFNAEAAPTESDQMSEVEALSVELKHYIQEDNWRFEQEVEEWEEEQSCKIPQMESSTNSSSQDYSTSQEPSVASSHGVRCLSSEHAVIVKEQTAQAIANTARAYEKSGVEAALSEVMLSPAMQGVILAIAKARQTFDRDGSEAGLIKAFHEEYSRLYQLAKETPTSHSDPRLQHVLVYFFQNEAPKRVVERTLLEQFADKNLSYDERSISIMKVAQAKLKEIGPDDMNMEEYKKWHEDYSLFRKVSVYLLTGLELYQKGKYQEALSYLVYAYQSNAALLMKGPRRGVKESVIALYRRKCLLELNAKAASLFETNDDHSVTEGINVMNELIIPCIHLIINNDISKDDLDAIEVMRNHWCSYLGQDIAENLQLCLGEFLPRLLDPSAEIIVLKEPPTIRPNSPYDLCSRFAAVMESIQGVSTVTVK
How it was run: as §1

Measured: log2 ratio of Biotin-Ahx-Ub-VS probe labelling

O=C(CCl)N1CCC(C(=O)N2CCCCCC2)CC1
inactive: USP19 -0.129 | USP22 -0.145 | USP24 -0.141 | USP25 -0.0854 | USP28 -0.307
